From PubChem BioAssay (NCATS) come the findings set out here.

Inconclusive results are not listed. Entries that show only a call come without a potency. Active and inactive are the calls of the source. Calls follow the shape of the dose curve; as a rule, active = well fitted inhibition curve with a large enough effect; inconclusive = small, poorly fitted or top-dose-only effect; inactive = flat fitted curve, though single readings scatter.
Potency is read from the fitted curve at half-maximal effect.

For this experiment, the system named is MCC-13. The experiment is described as follows: qHTS assay to identify novel small-molecules to repurpose for Merkel cell carcinoma treatment (AID 1296009). Also: nearly all actives have a fitted effect of over 60% in size. The settings on record: MCC and control cell lines, CellTiter-Glo viability, 72 h; series mostly up to 46 µM. The gist of the method: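 Luminescence from CellTiter-Glo, read 10 min after addition at room temperature, reported viability following a 72 hr, 37 degree celsius treatment with NPC or MIPE compounds in titration; values normalized to plate controls.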
A general note: qHTS replaces the single test concentration by a dilution series.
With `CCCN[C@H]1CCc2nc(N)sc2C1`, the Potency result is “inactive”.

Take `CCOCC(O)COc1ccc(NC(=O)CC[S+](C)C)cc1` (stereo unspecified): the Potency entry is “inactive”.

`COc1cc(NS(=O)(=O)c2ccc(N)cc2)nc(OC)n1`: the Potency result is “inactive”.

Turning to `COC(=O)Nc1nc2ccc(C(=O)c3ccccc3)cc2[nH]1`, the Potency is 3.72 µM (active).

Turning to `O=C(N[C@H](CO)[C@H](O)c1ccc([N+](=O)[O-])cc1)C(Cl)Cl`, the Potency entry was “inactive”.

In the case of `CCCc1cc(C(N)=S)ccn1`, the Potency entry was “inactive”.

For `O=C(O)c1cn(C2CC2)c2cc(N3CCNCC3)c(F)cc2c1=O`, the Potency result is “inactive”.

As for `O=C(O)CCn1c2c(c3ccccc31)C[C@H](NS(=O)(=O)c1ccc(F)cc1)CC2`, the Potency result is “inactive”.

Regarding `Cc1noc(NS(=O)(=O)c2ccc(N)cc2)c1C`, the Potency result was “inactive”.

For `CCn1cc(C(=O)O)c(=O)c2cc(F)c(N3CCN(C)CC3)cc21`, the Potency entry is “inactive”.

As to `O=C(O)CSCC(=O)NC1CCSC1=O` (stereo unspecified), the Potency result was “inactive”.

Consider `CN(C)CCc1c[nH]c2ccc(CS(=O)(=O)N3CCCC3)cc12`, for which the Potency result is “inactive”.

With `CO[C@@H]1[C@@H](OC(N)=O)[C@@H](O)[C@H](Oc2ccc3c(O)c(NC(=O)c4ccc(O)c(CC=C(C)C)c4)c(=O)oc3c2C)OC1(C)C`, the Potency entry is “inactive”.

Turning to `CCOc1cc(N)c(Cl)cc1C(=O)NCC1CN(Cc2ccc(F)cc2)CCO1` (stereo unspecified), the Potency entry was “inactive”.

For the compound `CCC(=O)O[C@]1(C(=O)SCF)[C@H](C)C[C@H]2[C@@H]3C[C@H](F)C4=CC(=O)C=C[C@]4(C)[C@@]3(F)[C@@H](O)C[C@@]21C`, the Potency entry is “inactive”.

Regarding `Cc1oc(=O)oc1CN1CCN(c2cc3c(cc2F)c(=O)c(C(=O)O)c2n3C(C)S2)CC1` (stereo unspecified), the Potency result is “inactive”.

Take `NC1(c2ccc(-c3nc4ccn5c(=O)[nH]nc5c4cc3-c3ccccc3)cc2)CCC1`: the Potency entry is “inactive”.

Consider `C[C@@H](CN1CC(=O)NC(=O)C1)N1CC(=O)NC(=O)C1`, for which the Potency entry is “inactive”.

Regarding `OC(Cn1cncn1)(Cn1cncn1)c1ccc(F)cc1F`, the Potency result was “inactive”.

Regarding `O=NN(CCCl)C(=O)NC1CCCCC1`, the Potency result is “inactive”.

Regarding `Clc1ccccc1CN1CCc2sccc2C1`, the Potency result is “inactive”.

In the case of `Cn1c(=O)c2c(ncn2CC(O)CO)n(C)c1=O` (stereo unspecified), the Potency entry is “inactive”.

As for `Cc1cccc(N(C)C(=S)Oc2ccc3ccccc3c2)c1`, the Potency result was “inactive”.

Turning to `CN(CCOc1ccc(CC2SC(=O)NC2=O)cc1)c1ccccn1` (stereo unspecified), the Potency result was “inactive”.

As for `COC(c1ccccc1)(c1ccccc1)[C@H](Oc1nc(C)cc(C)n1)C(=O)O`, the Potency entry was “inactive”.

`CCc1cc(C(N)=S)ccn1`: the Potency entry is “inactive”.

On to `COCCCOc1cc(C[C@@H](C[C@H](N)[C@@H](O)C[C@H](C(=O)NCC(C)(C)C(N)=O)C(C)C)C(C)C)ccc1OC`, for which the Potency result was “inactive”.

For `CCN(C)C(=O)Oc1cccc([C@H](C)N(C)C)c1`, the Potency result is “inactive”.

In the case of `CCn1cc(C(=O)O)c(=O)c2cc(F)c(N3CCNCC3)nc21`, the Potency entry was “inactive”.

Consider `CC[C@H](NC(C)C)[C@H](O)c1ccc(O)c2[nH]c(=O)ccc12`, for which the Potency entry was “inactive”.

In the case of `CC(C)OC(=O)C(C(=O)OC(C)C)=C1SC=CS1`, the Potency entry was “inactive”.

Take `COc1ccc(-c2ccc3cc(C(=O)O)ccc3c2)cc1C12CC3CC(CC(C3)C1)C2`: the Potency entry is “inactive”.

As to `CCOC(=O)c1ccc(OC(=O)CCCCCN=C(N)N)cc1`, the Potency result is “inactive”.

For `O=S(=O)(c1cccc2cnccc12)N1CCCNCC1`, the Potency entry was “inactive”.

With `CNC1CCCN(c2c(F)cc3c(=O)c(C(=O)O)cn(C4CC4)c3c2OC)C1` (stereo unspecified), the Potency result is “inactive”.

On to `COc1ccc2c(c1)c(CC(=O)OCC(=O)O)c(C)n2C(=O)c1ccc(Cl)cc1`, for which the Potency result was “inactive”.
